The results in this text go back to PubChem BioAssay (Tox21).

Each structure is given as a SMILES string. Inconclusive results are not listed. Values without a mark were called inactive. Active and inactive are the calls of the source. Unless noted, calls follow the shape of the dose curve; as a rule, active = well fitted curve in the direction sought with a large enough effect in the repeat runs; inconclusive = weak or mixed curves; inactive = no such curve, though single readings can be large; an effect the other way counts as inactive or inconclusive.
% is scaled to controls: 0 for no effect and ±100 for the full control effect.

Sequence of Estrogen receptor (Homo sapiens) (P03372 whole entry, looked up): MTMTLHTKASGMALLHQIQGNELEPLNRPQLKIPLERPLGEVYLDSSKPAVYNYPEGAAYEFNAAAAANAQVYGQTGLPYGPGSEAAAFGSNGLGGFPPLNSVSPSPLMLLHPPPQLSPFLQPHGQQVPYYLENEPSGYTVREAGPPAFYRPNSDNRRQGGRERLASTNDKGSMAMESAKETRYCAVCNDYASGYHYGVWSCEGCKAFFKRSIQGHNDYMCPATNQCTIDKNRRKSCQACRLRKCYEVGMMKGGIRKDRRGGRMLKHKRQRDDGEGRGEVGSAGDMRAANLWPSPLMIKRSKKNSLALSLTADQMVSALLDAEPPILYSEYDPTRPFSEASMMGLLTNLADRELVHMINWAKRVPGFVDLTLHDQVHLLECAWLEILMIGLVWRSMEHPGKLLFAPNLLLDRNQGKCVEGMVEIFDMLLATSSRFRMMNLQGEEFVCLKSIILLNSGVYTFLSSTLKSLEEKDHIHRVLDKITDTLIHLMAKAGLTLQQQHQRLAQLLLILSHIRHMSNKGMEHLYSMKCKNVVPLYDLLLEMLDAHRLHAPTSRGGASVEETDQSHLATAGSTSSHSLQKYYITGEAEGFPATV

The target of one assay is Estrogen receptor (Homo sapiens) (UniProt P03372). The assay can be described thus: qHTS assay to identify small molecule antagonists of the estrogen receptor alpha (ER-alpha) signaling pathway using the BG1 cell line in the presence of 0.1 nM 17-beta-estradiol (AID 1259244). Also: nearly all actives have a fitted effect of over 50% in size. The following applies: VM7Luc4E2 (BG1) ERE-luciferase, antagonist mode, 0.1 nM E2, 22 h; series mostly up to 92.4 µM; activity change, negative = inhibition: at the top concentration. A digest of the protocol:
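VM7Luc4E2 cells (endogenous full-length ER-alpha, 4×ERE-luciferase), kept 5 days in phenol red-free, charcoal-stripped FBS medium; 4,000 cells/well. Compounds added with 0.1 nM (final) 17beta-estradiol, 22 hr at 37C; luminescence read with ONE-Glo after 30 min.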
With `NC(CSCC(=O)O)C(=O)O` (centres undefined), the “activity change, negative = inhibition” value was 5.66% [at 42.5 µM]. Same read-out and setting: next, `N=C(N)c1ccc(OCCCOc2ccc(C(=N)N)cc2)cc1`: 1.72% [at 42.5 µM]. With `CCCCCCCCCCCCCCCCC`, the “activity change, negative = inhibition” value is -3.46%.

Regarding `CN(C)CCCNCCCN(C)C`, the “activity change, negative = inhibition” value was 2.53%. Take `O=C(O)CCCl`: the “activity change, negative = inhibition” value was -1.97%. The same measure, in the same setting: the figure for `Cc1cc2c(cc1S(N)(=O)=O)S(=O)(=O)CCC2` is 0.444% [at 42.5 µM]. With `O=c1n(CCO)c(=O)n(CCO)c(=O)n1CCO`, the outcome was inactive. Turning to `CCS(=O)(=O)c1ccc(OC)c(C(=O)OC)c1`, the “activity change, negative = inhibition” value is 2.7% [at 42.5 µM]. Consider `CN1C(=O)N(C)C(O)C1O` (centres undefined), for which the “activity change, negative = inhibition” value is 4.87%. In the case of `CC(C)NC(=O)NC(C)C`, the “activity change, negative = inhibition” value was 0.372%. For `CC(C)NCCCC1(C(N)=O)c2ccccc2-c2ccccc21`, the “activity change, negative = inhibition” value was -2.28% [at 42.5 µM]. For the compound `C=C(C)C(=O)OCCCCCCCC(C)C`, the “activity change, negative = inhibition” value was 24.7%. With `CCOC(=O)[C@H](CCc1ccccc1)N[C@@H](C)C(=O)N1[C@H](C(=O)O)C[C@@H]2CCC[C@@H]21`, the “activity change, negative = inhibition” value is 0.296% [at 42.5 µM]. On to `O=Cc1cccc([N+](=O)[O-])c1`, for which the “activity change, negative = inhibition” value was -6.55%.

With `CCCCCSCCCCC`, the “activity change, negative = inhibition” value was 5.35%. On to `Cn1cc(S(C)=O)c(=O)c2ccc(F)cc21` (centres undefined), for which the “activity change, negative = inhibition” value was 0.0805% [at 42.5 µM]. For `CC(C)CCCC(C)N` (centres undefined), the “activity change, negative = inhibition” value is 6.73% [at 42.5 µM].

Regarding `CC(C)(O)C(=O)c1ccccc1`, the “activity change, negative = inhibition” value was 5.47%. Consider `N#Cc1ccc(C2CCCc3cncn32)cc1` (centres undefined), for which the “activity change, negative = inhibition” value was 4.48% [at 42.5 µM]. On the same count and under the same terms, next, `C[C@@H]1CCN(C(=O)[C@H](CCCN=C(N)N)NS(=O)(=O)c2cccc3c2NC[C@H](C)C3)[C@@H](C(=O)O)C1`: 3.16% [at 42.5 µM].

Tested on in the next assay: not listed separately
The assay can be described thus: qHTS assay to identify small molecule phospholipidosis (PLD) inducers (AID 1259344; active = well fitted curve in the direction sought with a large enough effect; an effect the other way counts as inactive or inconclusive). The conditions noted are these: HepG2 phospholipidosis, LipidTOX Red imaging, 24 h; series mostly up to 38.3 µM; PLD induction: at the top concentration. An outline of the steps: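 HepG2 cells, 900/well, treated with compound plus LipidTOX Red for 24 h at 37 C; amiodarone positive and DMSO negative controls. Fixed with paraformaldehyde/Hoechst, then high-content imaging scored LipidTOX pit count and integrated intensity per well and per cell.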
In general terms: Quantitative high-throughput screening tests each substance at several concentrations.
`NC(CSCC(=O)O)C(=O)O` (centres undefined): the “PLD induction” value was -0.842%. With `Cc1cc2c(cc1S(N)(=O)=O)S(=O)(=O)CCC2`, the “PLD induction” value is -0.235% [at 15.5 µM].

`CN(C(=O)c1c(O)c2ccccc2n(C)c1=O)c1ccccc1`: the “PLD induction” value is -0.0944%. As to `CCOC(=O)[C@H](CCc1ccccc1)N[C@@H](C)C(=O)N1[C@H](C(=O)O)C[C@@H]2CCC[C@@H]21`, the “PLD induction” value was 0.143%. `Cn1cc(S(C)=O)c(=O)c2ccc(F)cc21` (centres undefined): the “PLD induction” value was -0.998%.

Tested on in the next assay: not listed separately
Kind of assay: qHTS assay to identify small molecule HDAC inhibitors (AID 1259364). Also: top concentration of the series differs between compounds; nearly all actives have a fitted effect of over 45% in size. The conditions noted are these: HCT-116 HDAC-Glo I/II luminescence, 2 h; series mostly up to 92.4 µM; activity change, negative = inhibition: at the top concentration. An outline of the steps:
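Wild-type HCT-116 cells, plated overnight at 37 C, exposed to compounds 2 hr at 37 C; luminogenic HDAC-Glo substrate then added 30 min at room temperature. Luminescence reports relative endogenous class I/II HDAC activity.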
Turning to `NC(CSCC(=O)O)C(=O)O` (centres undefined), the “activity change, negative = inhibition” value is 0.413% [at 42.5 µM]. Regarding `O=C(O)CNC(=O)c1ccc([N+](=O)[O-])cc1`, the “activity change, negative = inhibition” value was -1.55%. As to `N=C(N)c1ccc(OCCCOc2ccc(C(=N)N)cc2)cc1`, the “activity change, negative = inhibition” value was -22% [at 42.5 µM]. Turning to `CCCCCCCCCCCCCCCCC`, the “activity change, negative = inhibition” value is 3.07%. As to `CN(C)CCCNCCCN(C)C`, the “activity change, negative = inhibition” value was -0.288%. On to `COc1ccc2c(c1)c(CC(=O)OCC(=O)O)c(C)n2C(=O)c1ccc(Cl)cc1`, for which the “activity change, negative = inhibition” value is 6.16% [at 42.5 µM]. `CCCCOCCOCCOCCCC`: the “activity change, negative = inhibition” value was -6.01%. As to `COC(C)(C)CCCC(C)CC=O` (centres undefined), the “activity change, negative = inhibition” value is 0.676%. `CCCN1CCCC[C@H]1C(=O)Nc1c(C)cccc1C`: the “activity change, negative = inhibition” value was 0.978% [at 42.5 µM]. On to `O=C(O)CCCl`, for which the “activity change, negative = inhibition” value was -19.9%. Consider `COc1nc(N)nc2c1ncn2[C@@H]1O[C@H](CO)[C@@H](O)[C@@H]1O`, for which the “activity change, negative = inhibition” value is -7.56% [at 42.5 µM].

As for `C1OCOCO1`, the “activity change, negative = inhibition” value is -0.772%. Consider `Cc1cc2c(cc1S(N)(=O)=O)S(=O)(=O)CCC2`, for which the “activity change, negative = inhibition” value was -0.419% [at 42.5 µM].

With `O=c1n(CCO)c(=O)n(CCO)c(=O)n1CCO`, the Potency entry is “inactive”. With `CCCCCCCCCCCCN(CCCCCCCCCCCC)CCCCCCCCCCCC`, the “activity change, negative = inhibition” value is 6.85%. For the compound `CCS(=O)(=O)c1ccc(OC)c(C(=O)OC)c1`, the “activity change, negative = inhibition” value was 3.88% [at 42.5 µM].

Take `N=C(N)c1ccccc1`: the “activity change, negative = inhibition” value was -19.9%. Take `CN1C(=O)N(C)C(O)C1O` (centres undefined): the “activity change, negative = inhibition” value was 0.21%. Same read-out and setting: the figure for `CC(C)NC(=O)NC(C)C` is 3.02%; for `Brc1c(NC2=NCCN2)ccc2nccnc12` it is 4.6% [at 42.5 µM]; for `CN(C(=O)c1c(O)c2ccccc2n(C)c1=O)c1ccccc1` it is -2.08% [at 42.5 µM]. In the case of `CC(C)NCCCC1(C(N)=O)c2ccccc2-c2ccccc21`, the “activity change, negative = inhibition” value was -2.43% [at 42.5 µM]. With `C=C(C)C(=O)OCCCCCCCC(C)C`, the “activity change, negative = inhibition” value is 2.06%. `CC(NC(CCc1ccccc1)C(=O)O)C(=O)N1C(=O)N(C)CC1C(=O)O` (centres undefined): the “activity change, negative = inhibition” value is 5.94% [at 42.5 µM]. In the case of `CCOC(=O)[C@H](CCc1ccccc1)N[C@@H](C)C(=O)N1[C@H](C(=O)O)C[C@@H]2CCC[C@@H]21`, the “activity change, negative = inhibition” value is 2.24% [at 42.5 µM]. Take `O=Cc1cccc([N+](=O)[O-])c1`: the “activity change, negative = inhibition” value is -1.46%. Same read-out and setting: next, `CC/C=C\CC/C=C/C(OCC)OCC`: 0.759%. For the compound `CCCCCSCCCCC`, the “activity change, negative = inhibition” value was 2.99%. For the compound `CCOC(=O)CC(C)=O`, the “activity change, negative = inhibition” value is -0.311%. As for `Cn1cc(S(C)=O)c(=O)c2ccc(F)cc21` (centres undefined), the “activity change, negative = inhibition” value was -7.65% [at 42.5 µM].

Regarding `CC(C)CCCC(C)N` (centres undefined), the “activity change, negative = inhibition” value was -1.55% [at 42.5 µM]. As to `COC(=O)c1ccc(C)cc1C1=NC(C)(C(C)C)C(=O)N1` (centres undefined), the “activity change, negative = inhibition” value was 2.3%. As for `CC(C)(O)C(=O)c1ccccc1`, the “activity change, negative = inhibition” value is -3.29%. Turning to `N#Cc1ccc(C2CCCc3cncn32)cc1` (centres undefined), the “activity change, negative = inhibition” value is -4.3% [at 42.5 µM].
